Assay results reported in the supplement of paper PMC10723795.
± gives the standard deviation of the averaged measurements.

Test system: RPE1
Assay: nucleolar normality score relative to DMSO (fraction of DMSO control); RPE1 is a non-cancer human cell line; higher = more normal nucleoli (less nucleolar stress)
Description: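 Selected screen hits were validated in hTERT lines (BJ5TA, CHON-002, RPE1) and cancer lines (DLD1, HCT116). Cells were immunostained for nucleolin and UBF and the nucleolar normality score was measured per field of view, with 4 fields per drug. Scores are normalized to each cell line's own DMSO control. Dose and time are not stated for this panel.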

Row | SMILES | nucleolar normality score
1 | CN1CC[C@H](c2c(O)cc(O)c3c(=O)cc(-c4ccccc4Cl)oc23)[C@H](O)C1 [Flavopiridol] | 0.254 ± 0.019
2 | CN(C)CCNC(=O)c1cccn2c(=O)c3cc4ccccc4cc3nc12 | 0.0724 ± 0.012
3 | CC(C)c1c2cc(-c3ccnc(NC4CCC(NC5CCOCC5)CC4)n3)ccc2nn1C (configuration not stated) | 0.462 ± 0.015
4 | C=CCNC1=C2C[C@@H](C)C[C@H](OC)[C@H](O)[C@@H](C)/C=C(\C)[C@H](OC(N)=O)[C@@H](OC)/C=C\C=C(/C)C(=O)NC(=CC1=O)C2=O | 0.296 ± 0.014
5 | COc1cccc2c1C(=O)c1c(O)c3c(c(O)c1C2=O)C[C@@](O)(C(=O)CO)C[C@@H]3O[C@H]1C[C@H](N)[C@H](O)[C@H](C)O1 [Doxorubicin] | 0.133 ± 0.011
6 | CC(C)n1nc(-c2ccc3oc(N)nc3c2)c2c(N)ncnc21 [Sapanisertib] | 0.405 ± 0.0078
7 | COC[C@H](NC(=O)c1cnc(C)s1)C(=O)N[C@@H](COC)C(=O)N[C@@H](Cc1ccccc1)C(=O)[C@@]1(C)CO1 [Oprozomib] | 0.55 ± 0.037
8 | CC(C)c1cc(C(=O)N2Cc3ccc(CN4CCN(C)CC4)cc3C2)c(O)cc1O [Onalespib] | 0.289 ± 0.0093
9 | Cc1cnc(CNC(=O)c2c(=O)c3ccc(N4CCCN(C)CC4)nc3n3c2sc2ccccc23)cn1 | 0.277 ± 0.066
10 | CC(C)C[C@H](NC(=O)[C@H](CCc1ccccc1)NC(=O)CN1CCOCC1)C(=O)N[C@@H](Cc1ccccc1)C(=O)N[C@@H](CC(C)C)C(=O)[C@@]1(C)CO1 [Carfilzomib] | 0.501 ± 0.086
11 | CCc1cnn2c(NCc3ccc[n+]([O-])c3)cc(N3CCCC[C@H]3CCO)nc12 [Dinaciclib] | 0.268 ± 0.01
12 | Cc1nc(-c2cn3c(n2)-c2ccc(-c4cnn(C(C)(C)C(N)=O)c4)cc2OCC3)n(C(C)C)n1 [Taselisib] | 0.376 ± 0.0084
